Only some compounds are listed: those with a hit (about 4.8% of all), similar ones and a draw of the others.
HIF activator: HIF pathway transcriptional activation; U2OS HRE-luciferase reporter, luminescence; normalized: DMSO 0%, desferrioxamine 100%; activation, % at 7.5 µM (by protocol); 0.32% of 300,000 active; AID 1910;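 active means mean activation of at least 10% of the iron chelator positive control signal, with at least half of replicates also reaching 10%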
Mot1-301 SUMO: SUMOylation pathway inhibition by Mot1-301 growth rescue | S. cerevisiae Mot1-301 growth rescue, ATP luminescence, 38.5C; percent above DMSO median, 100 means doubled | growth rescue, % at 18.8 µM | 1% of 320,000 active;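 active means every valid replicate shows activation above 250% relative to neutral control wells; inactive means the rest, any valid replicate at or below 250%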
ALR inh: human ALR oxidase inhibition via reduced H2O2 | P55789 | purified ALR, DTT oxidation, H2O2 HRP-luminol luminescence | inhibition, % (test concentration not listed) | 3.8% of 290,000 active | AID 485317;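 active means mean replicate inhibition above about 79%, with every replicate also reaching it, limit read from the data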
Target sequence (P55789 whole entry, looked up): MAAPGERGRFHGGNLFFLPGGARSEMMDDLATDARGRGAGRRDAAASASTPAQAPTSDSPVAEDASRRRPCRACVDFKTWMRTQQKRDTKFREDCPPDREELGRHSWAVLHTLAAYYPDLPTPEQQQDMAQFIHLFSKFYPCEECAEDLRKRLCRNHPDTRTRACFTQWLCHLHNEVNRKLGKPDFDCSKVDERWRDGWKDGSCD
AI-2 QS modul: modulates the Vibrio harveyi AI-2 quorum sensing system; Vibrio harveyi JMH597 AI-2 luminescence/OD600 ratio, 9 h; stronger effect = lower value; strain lacks LuxN and CqsS sensors; 0 = neutral-control median; activity change, % at 7.5 µM; 0.4% of 300,000 active; AID 2094; in the data active means activity change below about -75%, passing the limit was not always enough;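 further: luminescence divided by OD600 gain over 9 h not by final OD600 alone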
Mot1 SUMO dose: SUMO pathway inhibitors in yeast Mot1-301 growth; shares compounds with Mot1-301 SUMO; S. cerevisiae Mot1-301 galactose growth, ATP luminescence, 24 h; -100 = growth of slx-deleted rescue strain; 2,300 tested, under 10 active; AID 493004; growth activity, percent, % at 42 µM;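 active means Signal drops as the depositor expects, and the fitted half-maximal dose is no more than ten times the top valid tested dose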;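 further: more negative values mean stronger growth rescue toward the control strain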
A number is an active result; - = inactive; . = no result shown; + = active, no number.

SMILES	HIF activator	Mot1-301 SUMO	ALR inh	AI-2 QS modul	Mot1 SUMO dose
O=C(Nc1ccccn1)c1ccc(Cl)c(S(=O)(=O)N2CCc3ccccc32)c1	.	-	-	.	.
COc1ccc(C(=O)N2CCN(c3ccccc3Cl)CC2)cc1S(=O)(=O)NC1CC1	.	-	-	.	.
CC1(C)C2CC[C@]3(C)C(CC=C4[C@@H]5C[C@@](C)(CO)[C@@H](O)C[C@]56C[C@@H](OC6=O)[C@]43C)[C@@]2(C)CC[C@@H]1O (some centres not stated)	-	368.9	-	-	-
OCC[C@@H]1C[C@H](O)[C@@H](O)[C@]2(Cc3ccccc3CO2)O1	-	-	-	-	.
Nc1ccc(-c2nc3ccc(-c4nc5ccccc5o4)cc3[nH]2)cc1	-	-	-	-	.
CCn1c(SCC(N)=O)nnc1-c1cc2c(C)nn(-c3ccccc3)c2s1	-	+	.	-	-
O=C(COC(=O)C1CCC(=O)N1)Nc1cccc([N+](=O)[O-])c1 (configuration not stated)	.	-	-	.	.
CCOc1ccc(OCCC(=O)OCC(=O)NC2CCCC2)cc1	.	-	-	.	.
CC(=O)Nc1c([N+](=O)[O-])cc2[nH]c(=O)[nH]c2c1[N+](=O)[O-]	-	-	-	-	.
COc1ccc(C(=O)N/C(=C\c2cn(C)c3ccccc23)C(=O)OCCN(C)C)cc1	-	507	-	-	-
C=CCn1c(-c2ccc(OC)cc2)nc2ccccc21	-	396	-	-	-
COC(=O)CNC(=O)CSc1ccccn1	-	+	-	-	-
COc1cc(/C=C2\NC(=S)N(C)C2=O)ccc1OCc1cccc(F)c1	-	562.9	-	-	-
COc1ccc(-c2noc(CSc3nc(-c4ccccc4)cc(=O)[nH]3)n2)cc1OC	-	493	-	-	-
O=C(O)COc1ccc(Br)cc1/C=N\Nc1ccccn1	-	425	-	-	-
CC(=O)c1c(N2CCN(c3cccc(Cl)c3)CC2)nc(=S)n(-c2ccccc2)c1C	.	-	-	-	.
CC(=O)N(C(C)=O)C1=C(C#N)C2(CCCCC2)Cc2ccccc21	-	871	-	-	-
CCN1CCN(CC(=O)Nc2cccc(C)c2C)C(=O)C1=O	-	518	-	-	-
O=S(=O)(c1ccc(F)cc1)N1CCN(Cc2cc3c(cc2Br)OCCO3)CC1	.	-	-	.	.
O=C1CSC(c2ccc(F)c(F)c2)N1c1ccccc1F (configuration not stated)	-	891	98	-	-
COC(=O)Cc1c(C)c2ccc(OCC(=O)N(C)C3CCS(=O)(=O)C3)cc2oc1=O (configuration not stated)	-	-	-	-	.
COc1ccc(CN2CCN(Cc3ccc4cc(F)ccc4n3)CC2CCO)c(C)c1C (configuration not stated)	-	-	.	-	.
CCC(=O)Oc1ccc(C(=O)Nc2ccc([N+](=O)[O-])cc2)cc1	-	-	-	-	.
CC(=O)CSc1ncnc2sc3c(c12)CCCC3	-	712	-	-	-
COc1cccc(-n2c(Cc3cc(=O)[nH]c(=O)[nH]3)nnc2SCc2cccnc2)c1	.	511	-	-	-
SMILES	HIF activator	Mot1-301 SUMO	ALR inh	AI-2 QS modul	Mot1 SUMO dose
Cc1ccc(-n2nc3c(=O)n(CCCC(=O)N4CCC(C(N)=O)CC4)nc(C)c3c2C)cc1	-	-	.	-	.
O=C(N/N=C/c1cccs1)c1cncc(Br)c1	-	470	.	-	-
C/C(=N/OCO/N=C(\C)c1ccccc1)c1ccccc1	-	639.8	-	-	-
Cc1ccc(NC(=O)CSCC(=O)Nc2ccccc2N2CCCC2)cc1	-	421	99	-	-
COc1cc(C=C2C(=O)c3ccccc3C2=O)ccc1O	-	-	-	-	.
Cc1cccc(N(CC(=O)NC(C)C)C(=O)CCC(=O)Nc2nccs2)c1	-	-	-	-	.
c1ccc([C@H]2CN3C(=N2)Sc2ccccc23)cc1	.	-	-	.	.
CCCC(=O)NCCCCNC(=O)CCC	-	-	-	-	.
O=C(Nc1ccncc1Cl)c1ccncc1	-	435	-	-	-
COc1cccc(C(=O)NCc2ccc(-c3nc4ccccc4s3)cc2)c1	-	374.6	-	-	-
COc1ccccc1-c1nc2ccccc2nc1-c1ccccc1OC	-	395	-	-	-
Cc1[nH]oc(=O)c1N=Nc1c(Cl)cccc1Cl	-	358	92	-	-

Assay outcomes: PubChem, Broad Institute
